# PubChem BioAssay (EPA / NIEHS)
# Active and inactive are the calls of the source. How the source made its calls: active means hit-call score of the fitted dose curve at least 0.9, where 1 is the maximum; inactive means score below 0.9.
# Assay: APR_HepG2_p53Act_24hr: Apredica 24-hour HepG2 Assay for p53 Activation (AID 2282913);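 further: p53 protein immunofluorescence averaged per cell in HepG2 with Hoechst nuclei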
# Details: high-content imaging, actives raise or lower the signal
# Procedure, shortened: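 Automated fluorescence imaging quantifies p53 immunostaining in HepG2 cells after a 24 hr exposure (0.39–200 uM, duplicate, 0.5% DMSO). Nuclei are located by Hoechst 33342 staining.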
Structure (SMILES),outcome,AC50
CC#C[C@]1(O)CC[C@H]2[C@@H]3CCC4=CC(=O)CCC4=C3[C@@H](c3ccc(N(C)C)cc3)C[C@@]21C,inactive,
CCOC(=O)CC(O)(CC(=O)OCC)C(=O)OCC,inactive,
CCCCCCCC(=O)O,inactive,
CC[C@H](c1ccc(O)cc1)[C@@H](CC)c1ccc(O)cc1,inactive,
O=c1c(-c2ccc(O)cc2)coc2cc(O)ccc12,inactive,
CCCCC(CC)COC(=O)CCCCC(=O)OCC(CC)CCCC (stereo unspecified),inactive,
CC(C)(C)c1cccc(C(C)(C)C)c1O,,100 µM (active)
CCCOc1sc(C(=O)N2CCC(c3cc(CN)ccc3F)CC2)c(C)c1Br,,4.2 µM (active)
NC(=O)N(O)[C@@H]1C=C[C@H](Oc2cccc(Oc3ccc(F)cc3)c2)C1,,105 µM (active)
NC(=O)N1C(=O)C(C(=O)c2cc(Cl)cs2)c2cc(F)c(Cl)cc21 (stereo unspecified),,105 µM (active)
Cc1cc(C)c(O)c(C)c1,inactive,
Nc1cccc2c(N)cccc12,,96.2 µM (active)
COCC(C)O (stereo unspecified),inactive,
c1ccc2c(c1)ccc1ccccc12,inactive,
CCCCC[C@H](O)CC(=O)CCc1ccc(O)c(OC)c1,inactive,
CC(C)CCCCCCOC(=O)CCCCC(=O)OCCCCCCC(C)C,inactive,
O=C(/C=C/c1ccc(O)cc1)CC(=O)/C=C/c1ccc(O)cc1,inactive,
OCCC(F)(F)C(F)(F)C(F)(F)C(F)(F)C(F)(F)C(F)(F)C(F)(F)C(F)(F)F,,25.1 µM (active)
C#C[C@]1(O)CC[C@H]2[C@@H]3CCC4=CC(=O)CC[C@@H]4[C@H]3CC[C@@]21C,inactive,
CCc1nn(C2CCCCC2)c2cc(C3(C#N)CCC(C(=O)O)CC3)ccc12 (stereo unspecified),inactive,
OC1CCCCC1,inactive,
CCc1ccc(CCOc2ccc(CC3SC(=O)NC3=O)cc2)nc1 (stereo unspecified),inactive,
CC(C)(C)c1ccc(O)c(C(C)(C)C)c1,inactive,
Oc1cccc(O)c1,inactive,
CN1CCN(c2ccccc2/C=C2\SCCN(c3ccc(Cl)c(Cl)c3)C2=O)CC1,,23.5 µM (active)
COC(=O)CCCCC(=O)OC,inactive,
COc1cc(CCC(=O)CC(=O)CCc2ccc(O)c(OC)c2)ccc1O,inactive,
COCC(C)OCC(C)O (stereo unspecified),inactive,
CCN(CC)CCNc1ccc(CNC=O)c2sc3ccc(OC)cc3c(=O)c12,,2.62 µM (active)
Cc1oc(-c2ccccc2)nc1CCOc1ccc(C[C@H](Nc2ccccc2C(=O)c2ccccc2)C(=O)O)cc1,,107 µM (active)

# Assay: APR_HepG2_CellCycleArrest_72hr: Apredica 72-hour HepG2 Assay for Cell Cycle Arrest (AID 2282914)
# Details: high-content imaging, actives raise or lower the signal
# Procedure, shortened: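 Cell cycle arrest in HepG2 was scored from nuclear DNA content after 72 hr compound treatment (0.39–200 uM). Activity, either gain or loss, was fitted against the DMSO baseline.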
Structure (SMILES),outcome,AC50
CC#C[C@]1(O)CC[C@H]2[C@@H]3CCC4=CC(=O)CCC4=C3[C@@H](c3ccc(N(C)C)cc3)C[C@@]21C,inactive,
CCOC(=O)CC(O)(CC(=O)OCC)C(=O)OCC,inactive,
CCCCCCCC(=O)O,inactive,
CC[C@H](c1ccc(O)cc1)[C@@H](CC)c1ccc(O)cc1,inactive,
O=c1c(-c2ccc(O)cc2)coc2cc(O)ccc12,inactive,
CCCCC(CC)COC(=O)CCCCC(=O)OCC(CC)CCCC (stereo unspecified),inactive,
CC(C)(C)c1cccc(C(C)(C)C)c1O,,112 µM (active)
CCCOc1sc(C(=O)N2CCC(c3cc(CN)ccc3F)CC2)c(C)c1Br,inactive,
NC(=O)N(O)[C@@H]1C=C[C@H](Oc2cccc(Oc3ccc(F)cc3)c2)C1,inactive,
NC(=O)N1C(=O)C(C(=O)c2cc(Cl)cs2)c2cc(F)c(Cl)cc21 (stereo unspecified),,96.9 µM (active)
Cc1cc(C)c(O)c(C)c1,inactive,
Nc1cccc2c(N)cccc12,inactive,
COCC(C)O (stereo unspecified),inactive,
c1ccc2c(c1)ccc1ccccc12,inactive,
CCCCC[C@H](O)CC(=O)CCc1ccc(O)c(OC)c1,inactive,
CC(C)CCCCCCOC(=O)CCCCC(=O)OCCCCCCC(C)C,inactive,

Structure (SMILES),outcome,AC50
O=C(/C=C/c1ccc(O)cc1)CC(=O)/C=C/c1ccc(O)cc1,inactive,
OCCC(F)(F)C(F)(F)C(F)(F)C(F)(F)C(F)(F)C(F)(F)C(F)(F)C(F)(F)F,,14.7 µM (active)
C#C[C@]1(O)CC[C@H]2[C@@H]3CCC4=CC(=O)CC[C@@H]4[C@H]3CC[C@@]21C,inactive,
CCc1nn(C2CCCCC2)c2cc(C3(C#N)CCC(C(=O)O)CC3)ccc12 (stereo unspecified),inactive,
OC1CCCCC1,inactive,
CCC(=C(c1ccc(O)cc1)c1ccc(OCCN(C)C)cc1)c1ccccc1,inactive,
CCc1ccc(CCOc2ccc(CC3SC(=O)NC3=O)cc2)nc1 (stereo unspecified),,94.4 µM (active)
CC(C)(C)c1ccc(O)c(C(C)(C)C)c1,inactive,
Oc1cccc(O)c1,inactive,
CN1CCN(c2ccccc2/C=C2\SCCN(c3ccc(Cl)c(Cl)c3)C2=O)CC1,inactive,
COC(=O)CCCCC(=O)OC,inactive,
COc1cc(CCC(=O)CC(=O)CCc2ccc(O)c(OC)c2)ccc1O,inactive,
COCC(C)OCC(C)O (stereo unspecified),inactive,
CCN(CC)CCNc1ccc(CNC=O)c2sc3ccc(OC)cc3c(=O)c12,,6.28 µM (active)
Cc1oc(-c2ccccc2)nc1CCOc1ccc(C[C@H](Nc2ccccc2C(=O)c2ccccc2)C(=O)O)cc1,,82.7 µM (active)
